Screening data (PubChem)
TDP1 cell noCPT: qHTS for Inhibitors of human tyrosyl-DNA phosphodiesterase 1 (TDP1): qHTS in cells in absence of CPT; AID 686978, 2013; 15% of 420,000 active; Potency, µM (titrated, usually from 46.2 µM), without a hit: top-dose activity change, negative = growth inhibition, actives largely listed as inhibitors; DT40 Tdp1-/- hTDP1 cells, no CPT, ATP luminescence, 48 h; further: potency means the concentration at half of the fitted maximal effect; nearly all actives have a fitted effect of over 55% in size
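Growth kinetics read by CellTiter-Glo luminescence after ≥48 hr at 37 °C. Cells: DT40 Tdp1-/- stably carrying human TDP1, 400 per well, compound exposure in the absence of CPT (DMSO vehicle).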
TDP1 cell CPT: DT40-hTDP1 cell growth loss with CPT; AID 686979; chicken DT40 Tdp1-/-;hTDP1 cells + 20 nM CPT, ATP luminescence, 48 h; 12% of 420,000 active; Potency, µM (doses to about 46.2 µM), for inactives: at the top dose activity change, negative = growth inhibition, most hits filed as inhibitors; further: potency means the concentration at half of the fitted maximal effect; nearly all actives have a fitted effect of over 55% in size
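Chicken DT40 Tdp1-/- cells complemented with human TDP1, 400 cells/well, exposed to compounds plus 20 nM camptothecin for at least 48 h at 37 C; viability read as ATP content by CellTiter-Glo luminescence.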
RORgamma inh: ROR gamma (mouse) transcription inhibition | AID 2551 | P51450 | Drosophila S2 Gal4-RORgamma UAS-luciferase reporter, 20 h | 5.4% of 310,000 active | Potency, µM (doses to about 53.6 µM), without a hit: top-dose activity change, negative = inhibition, most hits filed as inhibitors; further: potency means the concentration at half of the fitted maximal effect; nearly all actives have a fitted effect of over 60% in size
Target sequence (P51450 whole entry, looked up, the tested form may be a part): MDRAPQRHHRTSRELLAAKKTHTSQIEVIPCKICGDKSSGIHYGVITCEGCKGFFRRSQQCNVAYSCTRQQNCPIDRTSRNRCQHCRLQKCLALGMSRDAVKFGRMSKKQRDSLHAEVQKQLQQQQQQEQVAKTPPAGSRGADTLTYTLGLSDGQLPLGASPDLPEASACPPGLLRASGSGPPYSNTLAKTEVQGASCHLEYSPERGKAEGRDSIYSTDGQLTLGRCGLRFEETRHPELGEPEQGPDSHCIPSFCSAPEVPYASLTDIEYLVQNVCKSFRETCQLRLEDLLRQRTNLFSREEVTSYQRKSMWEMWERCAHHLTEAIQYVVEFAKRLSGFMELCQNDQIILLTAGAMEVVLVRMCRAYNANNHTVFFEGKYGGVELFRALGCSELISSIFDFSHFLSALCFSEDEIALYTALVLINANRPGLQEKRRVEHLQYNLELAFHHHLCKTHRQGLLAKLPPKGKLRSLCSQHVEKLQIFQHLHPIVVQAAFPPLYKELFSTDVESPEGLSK
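Drosophila S2 cells stably expressing Gal4-DBD/mouse RORγ fusion under metallothionein promoter plus UAS-luciferase; compound 1 h, then 700 uM CuSO4 induction for 20 h at ambient temperature; inhibition read as reduced luminescence.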
IL-1B inflam inh: blocks inflammasome-driven IL-1 beta release; THP-1 LPS/ATP IL-1B secretion, AlphaLISA, 16 h; hits give low values; activity change, % at 57.5 µM; 4.7% of 360,000 active; AID 743279; in the data active means activity change below about -50%; inconclusive means mostly about -30% to -49%
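Secreted IL-1B measured by AlphaLISA bead assay after 16 h compound exposure of THP-1 cells; compounds (final up to 57.5 uM) added 1 h before LPS (250 ng/mL) and ATP (1.25 mM) stimulation; lower signal means less secretion.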
ELG1 DNA repair: ELG1-dependent DNA repair inhibition. 2.3% of 330,000 active. AID 504467. Potency, µM (titrated, usually from 46.1 µM), for inactives: top-dose activity change, negative = inhibition, actives largely listed as inhibitors. HEK293T ELG1-luciferase reporter, luminescence, 16 h; DNA damage induced by 5-fluorouridine; further: potency means the concentration at half of the fitted maximal effect; nearly all actives have a fitted effect of over 55% in size
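5-Fluorouridine DNA damage + compound/DMSO, 2,000 cells/well, 16 h, 37 °C/5% CO2. ONE-Glo, 30 min RT, luminescence. Readout = decrease in reporter signal.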
VP16 counter: Gal4-VP16 reporter inhibition counter-screen. Drosophila S2 Gal4-VP16 UAS-luciferase, luminescence, 20 h. Potency, µM (doses to about 53.6 µM), for the others: at the top dose activity, negative = inhibition, hits mostly inhibitors. 3.5% of 310,000 active;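 further: Gal4-VP16 expression switched on by copper sulfate through the metallothionein promoter; potency means the concentration at half of the fitted maximal effect; nearly all actives have a fitted effect of over 50% in size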
An asterisk follows results filed as active; ? = inconclusive; nt = not tested or not shown. Rows were chosen to be rich in hits. Some 21% of all compounds tested hit in one or more screens of this group. Unless noted, the call rests on the fitted dose curve; in most records, active means well fitted curve in the direction sought with a large enough effect; inconclusive means small, poorly fitted or top-dose-only effect, or another doubt; inactive means no such curve, though single readings can be large; an effect the other way counts as inactive or inconclusive. On the % scale 0 is the no-effect control and ±100 the full control effect.

SMILES	TDP1 cell noCPT	TDP1 cell CPT	RORgamma inh	IL-1B inflam inh	ELG1 DNA repair	VP16 counter
CN(c1ccccc1)S(=O)(=O)c1cccc(NC(=O)CSc2nnc(C3CC3)n2C)c1	-15%	-16%	nt	16	1%	nt
CCC(=O)N1CCc2cc(S(=O)(=O)NC(C(=O)NCCc3ccccc3)C(C)C)ccc21 (stereo not drawn)	?	-21%	nt	nt	nt	nt
Cc1cc(C(=O)C(=O)Nc2nncs2)c(C)n1-c1ccc(Cl)cc1	-28%	-30%	nt	nt	nt	nt
COc1cccc2nc3c(C(=O)NCCN(C)C)cccc3cc12	0.18µM*	0.16µM*	nt	-97*	nt	nt
CCOc1ccccc1CN1CCNC(=O)C1CC(=O)N(C)Cc1nonc1C (stereo not drawn)	1%	?	-1%	-57*	-4%	-10%
NC(=O)c1ccccc1NC(=O)CN1CCN(Cc2ccccc2)CC1	-3%	-8%	10%	9	-2%	-7%
O=C(NNC(=O)C1C2C=CC(C2)C1C(=O)O)c1cc(Cl)ccc1O (stereo not drawn)	-1%	-6%	-17%	-7	10%	0%
COc1ccccc1CNc1ncnc2nc[nH]c12	?	?	-16%	8	-18%	-15%
COc1ccc(-n2sc3ccc(F)cc3c2=O)cc1	2.6µM*	2.6µM*	nt	-106*	?	nt
COCCCNc1ncnc2ccc(C)cc12	18µM*	16µM*	?	26	?	?
O=C1c2ccccc2C(=O)N1CC(O)COc1ccccc1Cl (stereo not drawn)	9%	2%	-1%	-10	?	-3%
COc1ccc(OC(F)(F)F)cc1CC1(C)C(=O)Nc2cccc(Cl)c21 (stereo not drawn)	15µM*	?	nt	0	nt	nt
CN1C(=O)C(=O)/C(=C(/O)c2ccc(Br)cc2)C1c1ccccc1F (stereo not drawn)	4%	12%	4%	-7	-1%	10%
O=C(O)CCn1cc(/C=C\C(=O)c2ccc(Cl)cc2)c(-c2cccc(Br)c2)n1	18µM*	?	?	-93*	-14%	?
CN(C)CCN(Cc1ccco1)C(=O)c1oc2ccccc2c1NC(=O)COc1ccccc1	-1%	?	0%	-50*	-1%	-8%
CC1CCCC(NC(=O)CSc2nnc(-c3cccnc3)n2N)C1C (stereo not drawn)	2%	1%	nt	15	3%	nt
Cc1ccc2c(c1)c1c(c(=O)n(Cc3ccccc3)c(=O)n1CC(=O)Nc1ccccc1C)n2C	-21%	-16%	nt	nt	nt	nt
CCOC(=O)c1cnc2ccc(C)cc2c1N(C)Cc1ccccc1	?	?	-35%	-68*	?	-11%
COCCNc1nc2c(c(=O)n(C)c(=O)n2C)n1Cc1c(F)cccc1Cl	2.6µM*	1.8µM*	nt	nt	nt	nt
COc1ccc(Cc2nnc(NC(=O)c3c(-c4ccccc4)noc3C)s2)cc1OC	nt	nt	?	nt	1%	-22%
CC(C)CNC(=O)c1cc([N+](=O)[O-])ccc1N1CCCCC1	23µM*	?	5%	0	-6%	-3%
COCCn1c(=O)c(-c2ccc(F)cc2)nc2cnc(Oc3ccccc3)nc21	2%	-13%	?	nt	nt	1%
Cc1cc([N+](=O)[O-])nn1CCCC(=O)Nc1cc(Oc2ccc(F)cc2)cc([N+](=O)[O-])c1	?	?	26%	?	?	-18%
O=C(NCc1ccc(Cl)cc1)c1noc2c1CCCCC2	-37%	-16%	?	-5	25%	0%
COc1ccccc1NS(=O)(=O)c1cc(NC(=O)c2ccco2)ccc1N1CCOCC1	?	?	30%	0	22%	0%
SMILES	TDP1 cell noCPT	TDP1 cell CPT	RORgamma inh	IL-1B inflam inh	ELG1 DNA repair	VP16 counter
CCCNC(=O)C1(C)CCCN(C(=O)c2cccc(OC(F)(F)F)c2)C1 (stereo not drawn)	?	-26%	nt	21	nt	nt
CC(C)Cc1ccc(CN2CCCC(NC(=O)c3ccnn3C)C2)cc1 (stereo not drawn)	23µM*	18µM*	?	-23	21%	?
c1nc(C2CCCCC2)cc2cc3c(cc12)OCO3	21µM*	?	nt	30	?	nt
Cc1ccc(C)c(N2CCN(c3nc4ccccc4c4nc(-c5cccnc5)nn34)CC2)c1	-27%	-16%	nt	nt	nt	nt
COc1cccc(NC(=O)C2CCN(c3nc4ccccc4nc3C(F)(F)F)CC2)c1	15µM*	23µM*	nt	nt	nt	nt
Cc1cccc(C(=O)OCC(=O)NCCNC(=O)COC(=O)c2cccc(C)c2C)c1C	1%	-7%	13µM*	6	-4%	?
COc1ccccc1C(=O)N=Nc1c(O)[nH]c2ccc([N+](=O)[O-])cc12	23µM*	?	16%	23	-16%	9%
CN(C)c1ccc(NC(=O)Nc2ccc3snnc3c2)cc1	-15%	-1%	-7%	-22	?	7%
O=c1c2cc([N+](=O)[O-])ccc2sn1-c1ccccc1	2.9µM*	4.6µM*	nt	15	nt	nt
O=C1N/C(=C\c2nc3ccccc3s2)c2ccccc21	nt	nt	?	nt	?	-14%
CCOC(=O)c1c(NC(=O)CCNCc2ccco2)sc2c1CCC2	?	?	-6%	-69*	3%	-11%
CCCCCCCCNc1ncnc2[nH]ncc12	3.7µM*	4.6µM*	nt	-6	nt	nt
Cc1ccc(-c2csc(NC(=O)c3ccc4c(=O)n5c(nc4c3)CCCCC5)n2)cc1	13µM*	10µM*	?	0	2.9µM*	-9%
CC1(C)CC(=O)C=C(/C=C/c2ccccc2)C1	-16%	23µM*	nt	-23	23%	nt
CCC(Sc1nnc(-c2ccc(F)cc2)c(-c2ccc(F)cc2)n1)C(=O)NC1CCCC1 (stereo not drawn)	?	-24%	nt	nt	nt	nt
COc1cccc(C(=O)Nc2ccccc2-c2nnc(-c3cccc(OC)c3)o2)c1	12µM*	9.2µM*	nt	nt	nt	nt
NNC(=O)c1n[nH]c(=O)c2ccccc12	3%	-16%	-1%	2	2%	-9%
O=C(/C=C/c1cn(CC(O)CN2CCCCCC2)c2ccccc12)c1cccs1 (stereo not drawn)	?	?	10%	-107*	23%	-21%
